{"source": "PubChem BioAssay AID449762", "about": "(Southern Research Specialized Biocontainment Screening …, 2010)", "note": "Hit rate of the full screen: of about 330,000 compounds, about 1,900 (0.58%) were called active. Another 4% or so got no clear call; they are omitted. Cut-off read from the data, not from the text of the source: inconclusive = inhibition above about 70% without an active follow-up result; inactive = below that. Only a sample is shown. Measured potencies and affinities stand elsewhere.", "data": [{"assay": "M. tuberculosis growth inhibition, HTS (AID 449762);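 note: bacterial growth assessed after seven days of incubation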", "details": "M. tuberculosis H37Rv growth inhibition, 7H9 media; at 25 µM; hits give high values", "values": [{"smiles": "CN1CCN(C(=O)/C(=C/c2ccc(F)cc2)c2ccsc2)CC1", "inhibition": "-3.93% (inactive)"}, {"smiles": "COc1cc(/C=C2\\C(=N)N3N=C(S(=O)(=O)CC(C)C)SC3=NC2=O)ccc1OC(=O)c1ccco1", "inhibition": "0.47% (inactive)"}, {"smiles": "CCS(=O)(=O)C1=NN2C(=N)/C(=C\\c3ccc(OC(=O)c4ccco4)c(OC)c3)C(=O)N=C2S1", "inhibition": "3.16% (inactive)"}, {"smiles": "Cc1cc(C)c(NS(=O)(=O)c2ccc(Cl)c(C(=O)O)c2)c(C)c1", "inhibition": "-6.92% (inactive)"}, {"smiles": "O=C(NCCCNc1ccc([N+](=O)[O-])cc1)C(F)(F)F", "inhibition": "-6.92% (inactive)"}, {"smiles": "CCn1c(COc2ccc(OC)cc2)nnc1SCc1nc2ccccc2c(=O)[nH]1", "inhibition": "-7.06% (inactive)"}, {"smiles": "Cc1oc(-c2cccc(C(F)(F)F)c2)nc1CN1CCN(c2ccccn2)CC1", "inhibition": "63.4% (inactive)"}, {"smiles": "CCN(CC)c1ccc(/C=N\\N2CCN(Cc3ccc(C)cc3)CC2)cc1", "inhibition": "38% (inactive)"}, {"smiles": "COc1ccc(C(=O)NC(=S)NNC(=O)c2ccco2)cc1", "inhibition": "70.2% (inactive)"}, {"smiles": "O=C(NC(=S)NNC(=O)c1cc2ccccc2cc1O)c1ccco1", "inhibition": "2.19% (inactive)"}, {"smiles": "CCOc1ccc(/C=N/NC(=O)C(C)N(c2ccc(OC)cc2)S(C)(=O)=O)cc1", "note": "(centres undefined)", "inhibition": "-10.4% (inactive)"}, {"smiles": "Cc1ccc(N(CCC#N)C(=O)COC(=O)c2nc3nc(C)cc(C)n3n2)cc1", "inhibition": "-2.21% (inactive)"}, {"smiles": "Cc1nc(N2CCN(c3ccccn3)CC2)c2c(C)c(C(=O)N3CCN(c4ccccc4F)CC3)sc2n1", "inhibition": "61.9% (inactive)"}, {"smiles": "Cc1nc(N2CCN(c3ccccn3)CC2)c2c(C)c(C(=O)N3CCN(c4cccc(Cl)c4)CC3)sc2n1", "inhibition": "60.4% (inactive)"}, {"smiles": "CCCC(=O)Nc1nc2ccc(C(=O)OCC)cc2s1", "inhibition": "-1.4% (inactive)"}, {"smiles": "O=C(CN1C(=O)C2CCCCC2C1=O)OCn1nnc2ccccc2c1=O", "note": "(centres undefined)", "inhibition": "2.65% (inactive)"}, {"smiles": "O=C(CNC(=O)C1CCCCC1)OCn1nnc2ccccc2c1=O", "inhibition": "12.9% (inactive)"}, {"smiles": "COc1ccc(C)cc1NC(=O)CCCN1C(=O)CN(C)C1=O", "inhibition": "4.23% (inactive)"}, {"smiles": "CCN1CCN(C(=O)c2ccc(N3CC4CC(C3)c3cccc(=O)n3C4)c([N+](=O)[O-])c2)CC1", "note": "(centres undefined)", "inhibition": "2.16% (inactive)"}, {"smiles": "Cc1ccc(CNC(=O)c2ccc(S(=O)(=O)N(C)C)cc2)n1C", "inhibition": "3.61% (inactive)"}, {"smiles": "COC(=O)c1c(NC(=O)c2ccccc2)sc2c1CC(C)(C)NC2(C)C", "inhibition": "-11.2% (inactive)"}, {"smiles": "CC1(C)Cc2c(sc(NC(=O)c3ccc(C(=O)c4ccccc4)cc3)c2C#N)C(C)(C)N1", "inhibition": "2.99% (inactive)"}, {"smiles": "COc1ccc(C2Nc3ccccc3C(=O)N2c2ccc(C)cc2)cc1COc1ccccn1", "note": "(centres undefined)", "inhibition": "-5.39% (inactive)"}, {"smiles": "Cc1ccc(C)c(S(=O)(=O)N2CCN(CC(=O)Nc3cc(C)on3)CC2)c1", "inhibition": "1.82% (inactive)"}, {"smiles": "O=C(N/N=C/c1ccc[nH]1)c1cccnc1", "inhibition": "-9.86% (inactive)"}, {"smiles": "O=C(N/N=C/c1ccc[nH]1)c1cccc(Br)c1", "inhibition": "47% (inactive)"}, {"smiles": "COc1ccc(CCNC(=O)C2CCCN2S(=O)(=O)c2ccc(F)cc2)cc1OC", "note": "(centres undefined)", "inhibition": "0.4% (inactive)"}, {"smiles": "O=C(CN(Cc1ccco1)C(=O)Cn1nnc(-c2cccs2)n1)NCc1ccccc1", "inhibition": "4.1% (inactive)"}, {"smiles": "COC/C=C/C1=CC2=CC(=O)C(C)(OC(=O)c3cnc4ccccc4n3)C(=O)C2=CN1c1ccc(CO)cc1", "note": "(centres undefined)", "inhibition": "3.29% (inactive)"}, {"smiles": "O=C(c1ccc2c(=O)n(Cc3ccccc3)c(=S)[nH]c2c1)N1CCCC1", "inhibition": "-3.86% (inactive)"}, {"smiles": "CC(CCN1CCC(n2nccc2NC(=O)c2ccccc2Cl)CC1)c1ccccc1", "note": "(centres undefined)", "inhibition": "15.6% (inactive)"}, {"smiles": "Cc1nc(SCc2ccccc2F)c2cnn(-c3ccccc3)c2n1", "inhibition": "9.04% (inactive)"}, {"smiles": "COc1cccc(-c2nc(C(=O)NCCCN3CCOCC3)cc3c2[nH]c2ccccc23)c1", "inhibition": "-10% (inactive)"}, {"smiles": "Cc1ccc(-c2nc(C(=O)NCCCN3CCOCC3)cc3c2[nH]c2ccccc23)cc1", "inhibition": "-3.27% (inactive)"}, {"smiles": "Cc1ccc(OCCn2ncc3ccccc3c2=O)c(C)c1", "inhibition": "9.3% (inactive)"}, {"smiles": "ON=C1c2cc(OCCN3CCCCC3)ccc2-c2ccc(OCCN3CCCCC3)cc21", "inhibition": "7.74% (inactive)"}, {"smiles": "COc1ccc2c(c1)C(=NO)c1cc(OC)ccc1-2", "inhibition": "-4.82% (inactive)"}, {"smiles": "CC1CCCC(C)N1C(=O)COC(=O)c1ccccc1O", "note": "(centres undefined)", "inhibition": "2.65% (inactive)"}, {"smiles": "O=c1[nH]c2ccccc2nc1-c1ccccc1", "inhibition": "-0.96% (inactive)"}, {"smiles": "O=c1[nH]c2ccccc2nc1-c1ccc(Cl)cc1", "inhibition": "2.14% (inactive)"}, {"smiles": "O=C(N/N=C/C=C/c1ccco1)C(O)c1ccccc1", "note": "(centres undefined)", "inhibition": "50.7% (inactive)"}, {"smiles": "O=C(CCCCCCC(=O)c1ccccc1)c1ccccc1", "inhibition": "-5.92% (inactive)"}, {"smiles": "O=C(CCCCCCCC(=O)c1ccccc1)c1ccccc1", "inhibition": "4.08% (inactive)"}, {"smiles": "COCC(=O)NC1(c2nnnn2CCOC(=O)Nc2ccc(Cl)cc2)CCCCC1", "inhibition": "-9.42% (inactive)"}, {"smiles": "S=C(Nc1ccccc1Cl)Nc1ccc(Cl)cc1Cl", "inhibition": "-2.8% (inactive)"}, {"smiles": "S=C(NCCNC(=S)Nc1ccccc1Cl)Nc1ccccc1Cl", "inhibition": "4.51% (inactive)"}, {"smiles": "CCC(Sc1nnc2c3ccccc3n(CC)c2n1)C(=O)Nc1sc2c(c1C#N)CCCC2", "note": "(centres undefined)", "inhibition": "1.09% (inactive)"}, {"smiles": "O=[N+]([O-])c1ccc(Nc2nc(NCCO)nc(N3CCCC3)n2)cc1", "inhibition": "7.94% (inactive)"}, {"smiles": "O=[N+]([O-])c1ccc(Nc2nc(N3CCOCC3)nc(N3CCOCC3)n2)cc1", "inhibition": "-0.58% (inactive)"}, {"smiles": "S=C(Nc1ccccc1Cl)N(CCCN1CCOCC1)Cc1ccco1", "inhibition": "0.76% (inactive)"}, {"smiles": "Cc1ccc2nc(-c3cccc(Br)c3)cc(C(=O)NC3CC3)c2c1", "inhibition": "-6.86% (inactive)"}, {"smiles": "Cc1ccc(-c2cc(C(=O)NC3=NCCS3)c3cc(Br)ccc3n2)o1", "inhibition": "8.99% (inactive)"}, {"smiles": "CCN(Cc1ccccc1)C(=O)COC(=O)c1cc(S(=O)(=O)Nc2c(C)n(C)n(-c3ccccc3)c2=O)ccc1C", "inhibition": "5.3% (inactive)"}, {"smiles": "CCCCCN(C(=O)CCCSc1nncs1)c1c(N)n(CCCC)c(=O)[nH]c1=O", "inhibition": "3.89% (inactive)"}, {"smiles": "CCN(CC)c1ccc(/C=C/[N+](=O)[O-])cc1", "inhibition": "0.21% (inactive)"}, {"smiles": "CN(C)c1ccc(/C=C/[N+](=O)[O-])cc1", "inhibition": "39% (inactive)"}, {"smiles": "Cc1ccc(/C=N/NC(=O)c2csc(C)c2)o1", "inhibition": "4.06% (inactive)"}, {"smiles": "O=[N+]([O-])c1ccc(Sc2cccc3cccnc23)c([N+](=O)[O-])c1", "inhibition": "65.5% (inactive)"}, {"smiles": "O=c1cc(-c2ccccc2)nc(Sc2ccc([N+](=O)[O-])cc2[N+](=O)[O-])[nH]1", "inhibition": "57.1% (inactive)"}, {"smiles": "O=C(O)c1cc(N2C(=O)C3C4C=CC(C4)C3C2=O)ccc1NCc1cccnc1", "note": "(centres undefined)", "inhibition": "4.01% (inactive)"}, {"smiles": "CCN(c1cc(C)cc(C)c1)S(=O)(=O)c1nnc(NC(=O)C(C)(C)C)s1", "inhibition": "5.8% (inactive)"}, {"smiles": "N/C(=N\\OS(=O)(=O)c1cc(Cl)ccc1Cl)c1ccncc1", "inhibition": "1.49% (inactive)"}, {"smiles": "Cc1ccc(-c2c(C(=O)N/N=C/c3ccc(OC(C)C)cc3)nnn2-c2nonc2N)cc1", "inhibition": "5.21% (inactive)"}, {"smiles": "Cc1oc(-c2cccc(Cl)c2)nc1CN1CCC(C(=O)N2CCN(c3ccccn3)CC2)CC1", "inhibition": "16.8% (inactive)"}, {"smiles": "CCN1CCN(C(=O)C2CCN(Cc3nc(-c4cccc(Cl)c4)oc3C)CC2)CC1", "inhibition": "-0.4% (inactive)"}, {"smiles": "C=CCn1c(O)c(C(C)=NCCc2ccccc2)c(=O)[nH]c1=O", "inhibition": "-9.8% (inactive)"}, {"smiles": "COc1cccc(NC(=O)c2cc(CN3C(=O)c4ccccc4C3=O)ccc2OC)c1", "inhibition": "-11.3% (inactive)"}, {"smiles": "Cc1cc(C)cc(C(=O)O/N=C(\\N)c2ccc(Br)cc2)c1", "inhibition": "2.33% (inactive)"}, {"smiles": "Cc1ccc(C(=O)O/N=C(\\N)c2ccc(Br)cc2)cc1", "inhibition": "17.7% (inactive)"}, {"smiles": "Cc1ccc(-c2csc3ncnc(NCCC(=O)O)c23)cc1C", "inhibition": "3.2% (inactive)"}, {"smiles": "COC(=O)C1=C(C)N(C)C(=O)NC1c1cc2c(cc1Br)OCO2", "note": "(centres undefined)", "inhibition": "-1.06% (inactive)"}, {"smiles": "Nc1nc(CN2CCN(c3cccc(Cl)c3)CC2)nc(N2CCCc3ccccc32)n1", "inhibition": "34.9% (inactive)"}, {"smiles": "COc1cccc(N2CCN(Cc3nc(N)nc(N4CCCc5ccccc54)n3)CC2)c1", "inhibition": "55.4% (inactive)"}, {"smiles": "O=S(=O)(Cc1cc(Cl)nc(-c2ccncc2)n1)c1ccccc1", "inhibition": "3.28% (inactive)"}, {"smiles": "Cc1ccn2c(NC3CCCCC3)c(-c3cccc(SC4CCCCC4)c3)nc2c1", "inhibition": "48.6% (inactive)"}, {"smiles": "Cc1ccn2c(NC3CCCC3)c(-c3ccncc3)nc2c1", "inhibition": "-13.9% (inactive)"}, {"smiles": "CC(C)CC(NS(=O)(=O)c1ccc2c(c1)oc(=O)n2C)C(=O)NCc1cccnc1", "note": "(centres undefined)", "inhibition": "-12.4% (inactive)"}, {"smiles": "COCCCN1C(=O)c2ccc(C(=O)Nc3cccc(OC)c3)cc2C1=O", "inhibition": "-8.36% (inactive)"}, {"smiles": "COc1ccc(CCNC(=O)c2ccc([N+](=O)[O-])cc2Cl)cc1OC", "inhibition": "-2.83% (inactive)"}, {"smiles": "CCc1cc(C(=O)NC2CCCN(Cc3ccccc3F)C2)n(C)n1", "note": "(centres undefined)", "inhibition": "6.68% (inactive)"}, {"smiles": "CC(C)CN(C(=O)CCC(=O)OC(C)C(=O)Nc1cccc(C#N)c1)c1c(N)n(CC(C)C)c(=O)[nH]c1=O", "note": "(centres undefined)", "inhibition": "-4.92% (inactive)"}, {"smiles": "COC(=O)CSc1nnc(COc2ccc3ccccc3c2)o1", "inhibition": "-6.41% (inactive)"}, {"smiles": "CCOC(=O)CSc1nnc(COc2ccc3ccccc3c2)o1", "inhibition": "6.46% (inactive)"}, {"smiles": "COc1ccc(N2CCN(C(=O)CCS(=O)(=O)c3ccc4c(c3)NC(=O)C(C)S4)CC2)cc1", "note": "(centres undefined)", "inhibition": "6.18% (inactive)"}, {"smiles": "Cc1ccc(C(=O)Oc2ccc(Br)cc2C(=S)N2CCOCC2)cc1", "inhibition": "11.3% (inactive)"}, {"smiles": "O=Cc1c(NCc2ccc(Cl)cc2)c2ccccc2[nH]c1=O", "inhibition": "2.94% (inactive)"}, {"smiles": "CCCN(CC(=O)Nc1ccccc1OC)C(=O)CCC(=O)c1ccc(OCC)cc1", "inhibition": "3.5% (inactive)"}, {"smiles": "CSc1ccc(CNC(=O)C2Cc3cc(S(=O)(=O)N4CCCC4)ccc3N2C(C)=O)cc1", "note": "(centres undefined)", "inhibition": "2.84% (inactive)"}, {"smiles": "CCc1ccc(CNC(=O)C2Cc3cc(S(=O)(=O)N4CCCC4)ccc3N2C(C)=O)cc1", "note": "(centres undefined)", "inhibition": "-2.81% (inactive)"}]}]}
